Source: PubChem BioAssay (Tox21)
Records with an inconclusive call do not appear. The source made the active and inactive calls. Unless noted, calls follow the shape of the dose curve; as a rule, active = well fitted curve in the direction sought with a large enough effect in the repeat runs; inconclusive = weak or mixed curves; inactive = no such curve, though single readings can be large; an effect the other way counts as inactive or inconclusive.

Experiments:
[1] = qHTS assay to identify small molecule agonists of the estrogen receptor alpha (ER-alpha) signaling pathway in the presence of an antagonist - cell viability counter screen (AID 1259386);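 also: cells exposed to compounds for 22 h at 37 °C before the viability read; nearly all actives have a fitted effect of over 30% in size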; also: potency is read from the fitted curve at half-maximal effect; as to activity change, negative = cytotoxicity: series mostly up to about 92 µM
In short: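 Steps: 5-day stripped-FBS culture; seed and incubate 24hr; add ICI-182,780 (10.0nM final); pin 15-point compound titration; incubate 22hr at 37C; add CellTiter-Fluor at 21hr; read fluorescence.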

[2] = biological target: Progesterone receptor (Homo sapiens) (UniProt P06401); test: qHTS assay to identify small molecule agonists of the progesterone receptor (PR) signaling pathway (AID 1346784; calls by dose curve; also: nearly all actives have a fitted effect of over 30% in size; also: potency is read from the fitted curve at half-maximal effect)
In short: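 Using charcoal-stripped serum (2%) to limit endogenous steroids, PR-UAS-bla HEK 293T cells received compounds for 16 hr at 37C after 6 hr plating; beta-lactamase FRET fluorescence was recorded following 2 hr substrate loading at room temperature.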

[3] = qHTS assay to identify small molecule antagonists of the progesterone receptor (PR) signaling pathway - cell viability counter screen (AID 1346798); also: nearly all actives have a fitted effect of over 50% in size; also: potency is read from the fitted curve at half-maximal effect; as to activity change, negative = cytotoxicity: series mostly up to about 92 µM
In short: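 ATP content as viability readout: CellTiter-Glo luminescence, 30 min room temperature, in PR-UAS-bla HEK293T cells after 16 hr compound/R5020 treatment at 37C and 5% CO2.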

[4] = qHTS assay to identify small molecule agonists of the progesterone receptor (PR) signaling pathway - cell viability counter screen (AID 1346799; calls by dose curve; also: nearly all actives have a fitted effect of over 45% in size; also: potency is read from the fitted curve at half-maximal effect)
In short: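 Cytotoxicity in PR-bla HEK293T cells: 16 h compound, 37C; CellTiter-Glo added post-FRET read; luminescence after 30 min RT.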

[5] = qHTS assay to identify small molecule agonists of the TGF-beta/Smad signaling pathway (AID 1346859; active = well fitted activation curve with a large enough effect in the signal ratio in the repeat runs, not every such curve was filed as active; the % refers to the signal ratio; also: series mostly up to about 77 µM)
In short: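 Stable Smad binding element-beta-lactamase HEK 293T cells; 5 hr compound exposure at 37 C under 5% CO2; 2 hr room-temperature substrate step; fluorescence excited at 405 nm, collected at 460 nm and 530 nm.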

[6] = biological target: Thyrotropin-releasing hormone receptor (Homo sapiens) (UniProt P34981); test: qHTS assay to identify small molecule antagonists of the thyrotropin-releasing hormone receptor (TRHR) signaling pathway (AID 1346877; active = well fitted inhibition curve with a large enough effect in the repeat runs, not every such curve was filed as active; also: series mostly up to about 51 µM)
In short: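 Human TRHR in HEK293 cells; inhibition of the intracellular calcium rise triggered by 1 nM TRH was followed by fluorescence over 3 min. Compounds were run at 15 concentrations, three replicates each.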

[7] = biological target: Thyrotropin-releasing hormone receptor (Homo sapiens) (UniProt P34981); test: qHTS assay to identify small molecule agonists of the thyrotropin-releasing hormone receptor (TRHR) signaling pathway (AID 1346891; calls by dose curve;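 also: HEK293 cells expressing TRHR with calcium dye readout; series mostly up to about 58 µM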)
In short: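 In 1536-format, 1500 TRHR-Hek293 cells per well grew 18 h, took up calcium dye for 2 h at 37 °C, received compound, and were read kinetically; 15-point titrations, triplicates.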

[8] = Caspase-3/7 induction in CHO-K1 cells by small molecules, qHTS cell viability counter screen (AID 1346979); also: nearly all actives have a fitted effect of over 35% in size; also: potency is read from the fitted curve at half-maximal effect
In short: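 To flag cytotoxic compounds, treated CHO-K1 wild-type cells were given CellTiter-Fluor at 16hr and read fluorescently after 1hr at 37C; the caspase-3/7 luminescence was measured in these same wells.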

[9] = Caspase-3/7 induction in CHO-K1 cells by small molecules, qHTS assay (AID 1346980); also: nearly all actives have a fitted effect of over 15% in size
In short: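 Wild-type cells were seeded at 1,500 per well and settled 5 hr at 37 C, 5% CO2, then exposed to DMSO-dissolved compounds for 17 hr. Caspase-Glo 3/7 reagent was added, and luminescence was read after 30min at room temperature.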

[10] = biological target: Nuclear receptor subfamily 1 group I member 2 (Homo sapiens) (UniProt O75469); test: Human pregnane X receptor (PXR) small molecule agonists, qHTS assay (AID 1346982); also: nearly all actives have a fitted effect of over 35% in size; also: potency is read from the fitted curve at half-maximal effect
In short: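 After plating in 5% charcoal-stripped FBS and a 5 hr rest, PXR-Luc HepG2 cells received compounds in DMSO. Following 24 hr at 37 C, ONE-Glo was added and light output read.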

[11] = qHTS assay to identify small molecule antagonists of the TGF-beta/Smad signaling pathway - cell viability counter screen (AID 1346824); also: nearly all actives have a fitted effect of over 50% in size
In short: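 SBE-bla HEK 293T cells were plated overnight at 37 C, then given compounds in DMSO plus TGF-beta1 (added as 0.25 ng/mL solution) for 5 hr. After the bla read, CellTiter-Glo was added to the same wells and luminescence read after 30 min at room temperature.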

[12] = Human pregnane X receptor (PXR) small molecule agonists, qHTS cell viability counter screen (AID 1346977); also: nearly all actives have a fitted effect of over 50% in size; also: potency is read from the fitted curve at half-maximal effect
In short: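 Readout is CellTiter-Fluor fluorescence from PXR-Luc HepG2 cells. Plated cells rested 5hr, then were treated with compounds for 24hr at 37C and 5% CO2, with reagent present during the last hour.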

[13] = Caspase-3/7 induction in HepG2 cells by small molecules, qHTS assay (AID 1346978); also: nearly all actives have a fitted effect of over 15% in size
In short: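 Wild-type HepG2 cells (2,000/well) were settled 5 h at 37 C, 5% CO2, then exposed to compounds in DMSO for 17 h. Caspase-3/7 activity was read by luminescence 30 min after adding Caspase-Glo 3/7 reagent at room temperature.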

[14] = Caspase-3/7 induction in HepG2 cells by small molecules, qHTS cell viability counter screen (AID 1346981); also: nearly all actives have a fitted effect of over 30% in size; also: potency is read from the fitted curve at half-maximal effect; as to activity change, negative = cytotoxicity: series mostly up to about 92 µM
In short: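 The parent HepG2 line is plated at 2,000 cells per well and rested 5 hr before compound pinning from DMSO stocks. Following a 16-hr treatment at 37 C, a fluorogenic live-cell substrate (CellTiter-Fluor) reports viability after 1 hr.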

[15] = biological target: Cytochrome P450 2D6 (Homo sapiens) (UniProt P10635); test: Cytochrome P450 Family 2 Subfamily D Member 6 (CYP2D6) small molecule antagonists: luciferase reporter qHTS assay (AID 1671196); also: nearly all actives have a fitted effect of over 50% in size; also: potency is read from the fitted curve at half-maximal effect; as to activity change, negative = inhibition: series mostly up to about 120 µM
In short: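 Quantitative HTS of Tox21 chemicals against CYP2D6 using a luminescent proluciferin substrate. After NADPH addition, 1 h room-temperature reaction; luminescence recorded 20 min post detection reagent.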

[16] = qHTS assay to identify small molecule agonists of the TGF-beta/Smad signaling pathway - cell viability counter screen (AID 1346829); also: top concentration of the series differs between compounds; nearly all actives have a fitted effect of over 45% in size
In short: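 After overnight seating at 37 C and 5% CO2, reporter cells got compounds for 5 hr and FRET substrate for 2 hr; cell viability then came from CellTiter-Glo luminescence.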

[17] = biological target: Nuclear receptor subfamily 1 group I member 2 (Homo sapiens) (UniProt O75469); test: CYP3A4 induction through human pregnane X receptor (PXR) by small molecules, qHTS assay (AID 1346984); also: nearly all actives have a fitted effect of over 40% in size; also: potency is read from the fitted curve at half-maximal effect
In short: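 Human PXR activation is tracked via CYP3A4 promoter-luciferase in DPX-2 (HepG2) cells. Compounds treat cells for 24hr at 37C, and luminescence is read after One-Glo.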

[18] = biological target: Nuclear receptor subfamily 1 group I member 2 (Homo sapiens) (UniProt O75469); test: Human pregnane X receptor (PXR) activation by small molecules, qHTS assay (AID 1346985); also: nearly all actives have a fitted effect of over 40% in size; also: potency is read from the fitted curve at half-maximal effect
In short: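 DPX-2 cells (HepG2 co-transfected with a PXR response element and a CYP3A4-promoter luciferase construct) were seeded at 2,000 per well, rested 5 hr at 37C, then exposed to DMSO-dissolved compounds for 24 hr. Activation was read as luciferase luminescence.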

[19] = biological target: Nuclear receptor subfamily 1 group I member 2 (Rattus norvegicus) (UniProt Q9R1A7); test: Rat pregnane X receptor (rPXR) activation by small molecules, qHTS assay (AID 1346983); conditions: rPXR luciferase reporter cells, One-Glo luminescence, 24 h; max activation: stronger effect = higher value; also: nearly all actives have a fitted effect of over 20% in size
In short: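 Cell-based rPXR luciferase reporter assay, 2,000 cells per well, rested 5hr at 37 C before compound addition in DMSO, then 24 hr at 37 C. One-Glo reagent was added and luminescence read after 30 min at room temperature.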
% is scaled to controls: 0 for no effect and ±100 for the full control effect.

Sequence of Nuclear receptor subfamily 1 group I member 2 (Homo sapiens) (O75469 whole entry, looked up): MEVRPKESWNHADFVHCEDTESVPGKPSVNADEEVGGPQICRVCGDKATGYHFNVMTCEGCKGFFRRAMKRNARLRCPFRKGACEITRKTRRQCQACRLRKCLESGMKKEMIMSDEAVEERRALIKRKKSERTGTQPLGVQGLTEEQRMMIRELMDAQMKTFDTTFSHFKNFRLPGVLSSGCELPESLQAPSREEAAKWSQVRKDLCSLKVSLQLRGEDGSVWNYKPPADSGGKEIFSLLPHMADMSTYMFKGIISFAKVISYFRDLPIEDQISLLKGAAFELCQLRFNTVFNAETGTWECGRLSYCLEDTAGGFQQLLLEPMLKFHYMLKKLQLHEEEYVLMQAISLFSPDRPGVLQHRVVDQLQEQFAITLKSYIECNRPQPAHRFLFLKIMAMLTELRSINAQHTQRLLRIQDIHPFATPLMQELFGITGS
Sequence of Cytochrome P450 2D6 (Homo sapiens) (P10635 whole entry, looked up): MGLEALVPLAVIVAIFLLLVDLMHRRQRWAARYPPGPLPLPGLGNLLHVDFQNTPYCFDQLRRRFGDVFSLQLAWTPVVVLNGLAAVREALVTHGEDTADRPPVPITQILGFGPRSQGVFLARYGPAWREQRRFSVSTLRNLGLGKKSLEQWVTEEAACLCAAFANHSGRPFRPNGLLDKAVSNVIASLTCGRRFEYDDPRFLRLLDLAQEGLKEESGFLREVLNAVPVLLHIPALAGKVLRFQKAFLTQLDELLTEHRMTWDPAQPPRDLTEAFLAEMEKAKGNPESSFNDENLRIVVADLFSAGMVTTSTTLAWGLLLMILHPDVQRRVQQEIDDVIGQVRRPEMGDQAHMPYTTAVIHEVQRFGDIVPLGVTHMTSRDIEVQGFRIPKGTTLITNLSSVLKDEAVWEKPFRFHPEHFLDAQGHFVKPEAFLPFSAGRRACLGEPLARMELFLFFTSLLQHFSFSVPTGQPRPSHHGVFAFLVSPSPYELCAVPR
Sequence of Progesterone receptor (Homo sapiens) (P06401 whole entry, looked up): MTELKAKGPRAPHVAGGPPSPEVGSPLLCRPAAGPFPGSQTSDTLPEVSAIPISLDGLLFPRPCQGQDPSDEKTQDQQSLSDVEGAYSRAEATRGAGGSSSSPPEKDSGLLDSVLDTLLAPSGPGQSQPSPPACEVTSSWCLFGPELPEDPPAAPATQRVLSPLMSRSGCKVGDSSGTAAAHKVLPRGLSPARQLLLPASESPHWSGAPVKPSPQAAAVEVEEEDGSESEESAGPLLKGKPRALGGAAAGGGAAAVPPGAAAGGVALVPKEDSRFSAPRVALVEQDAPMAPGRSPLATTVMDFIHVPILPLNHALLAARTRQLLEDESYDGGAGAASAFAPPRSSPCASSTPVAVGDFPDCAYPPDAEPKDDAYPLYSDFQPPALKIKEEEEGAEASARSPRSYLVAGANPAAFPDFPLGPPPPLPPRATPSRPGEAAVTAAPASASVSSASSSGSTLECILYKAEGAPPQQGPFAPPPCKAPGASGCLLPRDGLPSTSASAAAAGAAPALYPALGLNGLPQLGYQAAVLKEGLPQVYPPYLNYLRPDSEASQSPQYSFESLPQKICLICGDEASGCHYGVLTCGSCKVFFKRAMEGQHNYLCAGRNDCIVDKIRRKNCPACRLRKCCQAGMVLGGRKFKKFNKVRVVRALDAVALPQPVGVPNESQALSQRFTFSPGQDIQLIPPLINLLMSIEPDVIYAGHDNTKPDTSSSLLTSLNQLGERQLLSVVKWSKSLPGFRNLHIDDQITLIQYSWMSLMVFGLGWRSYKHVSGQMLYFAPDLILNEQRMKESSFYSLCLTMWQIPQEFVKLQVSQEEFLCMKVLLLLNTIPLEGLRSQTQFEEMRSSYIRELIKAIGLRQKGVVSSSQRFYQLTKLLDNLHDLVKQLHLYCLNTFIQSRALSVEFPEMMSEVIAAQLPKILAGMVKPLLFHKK
Sequence of Thyrotropin-releasing hormone receptor (Homo sapiens) (P34981 whole entry, looked up): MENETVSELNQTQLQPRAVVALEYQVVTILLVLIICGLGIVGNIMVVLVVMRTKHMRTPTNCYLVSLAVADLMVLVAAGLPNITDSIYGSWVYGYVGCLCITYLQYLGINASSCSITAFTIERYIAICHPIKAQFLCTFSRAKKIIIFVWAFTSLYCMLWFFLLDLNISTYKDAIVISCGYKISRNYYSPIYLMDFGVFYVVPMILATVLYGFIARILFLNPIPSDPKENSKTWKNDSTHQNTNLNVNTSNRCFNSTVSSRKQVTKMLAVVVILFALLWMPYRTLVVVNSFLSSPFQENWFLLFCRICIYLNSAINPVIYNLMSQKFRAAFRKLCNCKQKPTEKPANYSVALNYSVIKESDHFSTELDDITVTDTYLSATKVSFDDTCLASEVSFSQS
Sequence of Nuclear receptor subfamily 1 group I member 2 (Rattus norvegicus) (Q9R1A7 whole entry, looked up): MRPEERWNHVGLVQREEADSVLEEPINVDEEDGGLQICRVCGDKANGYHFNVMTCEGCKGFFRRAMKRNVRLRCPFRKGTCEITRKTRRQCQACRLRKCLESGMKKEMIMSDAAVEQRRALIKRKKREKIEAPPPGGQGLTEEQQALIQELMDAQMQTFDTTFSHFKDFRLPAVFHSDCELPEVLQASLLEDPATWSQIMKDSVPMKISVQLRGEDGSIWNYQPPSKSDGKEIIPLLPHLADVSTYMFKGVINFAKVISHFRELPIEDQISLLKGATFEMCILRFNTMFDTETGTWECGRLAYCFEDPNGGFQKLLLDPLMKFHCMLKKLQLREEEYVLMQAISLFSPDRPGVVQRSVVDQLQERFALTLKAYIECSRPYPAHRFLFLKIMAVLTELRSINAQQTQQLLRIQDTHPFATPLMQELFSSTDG

CC[C@@H]([C@H](C)O)n1ncn(-c2ccc(N3CCN(c4ccc(OC[C@@H]5CO[C@@](Cn6cncn6)(c6ccc(F)cc6F)C5)cc4)CC3)cc2)c1=O
active: Potency [3] 16.8 µM | Potency [4] 16.8 µM | Potency [8] 7.5 µM | Potency [10] 10.6 µM
inactive: Potency [1] | Potency [2] | outcome [5] | outcome [6] | Potency [7] | outcome [9]

[O]=[Bi]
inactive: activity change, negative = cytotoxicity [1] -3.93% [at 8.39 µM] | activation [2] 4.47% [at 8.39 µM] | activity change, negative = cytotoxicity [4] 0% [at 8.39 µM] | viability change, negative = cytotoxic [11] -10.5% [at 6.97 µM] | activation [5] 2.8% [at 6.97 µM] | activity, negative = inhibition [6] 3.48% [at 4.65 µM] | activation [7] -0.278% [at 5.23 µM] | activity change, negative = cytotoxicity [12] 1.27% [at 8.39 µM] | caspase activation [13] -1.09% [at 8.39 µM] | activity change, negative = cytotoxicity [8] -0.807% [at 8.39 µM] | caspase-3/7 activation [9] -0.359% [at 8.39 µM] | activity change, negative = cytotoxicity [14] -1.33% [at 8.39 µM] | activation [10] 1.61% [at 8.39 µM] | activity change, negative = inhibition [15] -0.389% [at 10.5 µM]

CCOC(=O)[C@@H](C)Oc1ccc(Oc2nc3ccc(Cl)cc3o2)cc1
inactive: Potency [1] | Potency [2] | Potency [3] | outcome [11] | outcome [16] | outcome [5] | outcome [6] | Potency [7] | Potency [12] | Potency [13] | Potency [8] | outcome [9] | Potency [14]
active: Potency [10] 61.1 µM | Potency [15] 31.7 µM

COc1ccc([C@@H]2Sc3ccccc3NC(=O)[C@@H]2O)cc1
inactive: Potency [1] | Potency [2] | Potency [4] | outcome [11] | outcome [5] | Potency [12] | Potency [13] | Potency [8] | outcome [9] | Potency [14] | Potency [10]

CC(C)c1nnc2ccc(-c3ocnc3-c3cc(F)ccc3F)cn12
active: Potency [10] 48.6 µM
inactive: Potency [1] | Potency [2] | outcome [11] | outcome [16] | outcome [6] | Potency [7] | Potency [12] | Potency [13] | Potency [8] | outcome [9] | Potency [14]

CCCCCCCCCCCCCCC[C@H](O)[C@@H](N)CO
inactive: Potency [1] | Potency [2] | Potency [4] | outcome [11] | outcome [16] | outcome [5] | outcome [6] | Potency [7] | Potency [12] | Potency [8] | outcome [9] | Potency [14] | Potency [10] | Potency [17] | Potency [18]

COC(OC)(C(=O)c1ccccc1)c1ccccc1
active: Potency [10] 24.3 µM
inactive: Potency [1] | Potency [2] | Potency [3] | Potency [4] | outcome [11] | outcome [16] | outcome [6] | Potency [7] | Potency [12] | Potency [13] | Potency [8] | outcome [9] | Potency [14]

C[C@]12CCC(=O)C=C1C=C[C@@H]1[C@@H]2CC[C@@]2(C)[C@H]1CC[C@@]21CCC(=O)O1
active: Potency [2] 1.68 µM
inactive: Potency [1] | outcome [11] | outcome [16] | outcome [6] | Potency [7] | Potency [12] | Potency [13] | outcome [9] | Potency [14] | Potency [10] | Potency [17] | Potency [18] | Potency [15]

C=CCOC(=O)/C=C\C(=O)OCC=C
inactive: Potency [1] | Potency [2] | Potency [3] | Potency [4] | outcome [11] | outcome [5] | outcome [6] | Potency [7] | Potency [12] | Potency [13] | Potency [8] | outcome [9] | Potency [14] | Potency [10] | Potency [15]

OC/C(Br)=C(\Br)CO
active: Potency [15] 35.3 µM
inactive: Potency [1] | Potency [2] | Potency [3] | Potency [4] | outcome [11] | outcome [5] | Potency [7] | Potency [12] | Potency [13] | Potency [8] | outcome [9] | Potency [14] | Potency [10]

O=C(N/N=C/c1ccc([N+](=O)[O-])o1)c1ccc(O)cc1
active: Potency [1] 29.8 µM | Potency [12] 10.6 µM | Potency [8] 23.7 µM | Potency [14] 29.8 µM
inactive: Potency [2] | Potency [3] | outcome [11] | outcome [5] | Potency [7] | Potency [13] | outcome [9] | max activation [19] -12.4% | Potency [17] | Potency [18]

O=C(O)C(Cc1cc(I)c(O)c(I)c1)c1ccccc1 (stereo not drawn)
inactive: Potency [1] | Potency [2] | Potency [4] | outcome [11] | outcome [16] | outcome [5] | Potency [12] | Potency [13] | Potency [8] | outcome [9] | Potency [14] | Potency [10] | Potency [17] | Potency [18]

O=C(CCCN1CCC(O)(c2ccc(Br)cc2)CC1)c1ccc(F)cc1
inactive: Potency [1] | Potency [2] | Potency [3] | Potency [4] | outcome [11] | outcome [16] | outcome [6] | Potency [7] | Potency [12] | Potency [8] | outcome [9] | Potency [14] | max activation [19] -1.43%
active: Potency [17] 11.2 µM | Potency [18] 11.2 µM | Potency [15] 2.45 µM
